Screens deposited in PubChem by National Center for Advancing Translational Sciences (NCATS).
Caspase-7 inhib: allosteric or competitive inhibitors of human caspase-7; P55210; recombinant caspase-7, Ac-DEVD-AFC fluorescence rate; Potency, µM (series often up to 57.5 µM), without a hit: at the top dose activity change, negative = inhibition, actives largely listed as inhibitors; hit rate 0.02% among 75,000; AID 889; active = well fitted inhibition curve with a large enough effect in the main read-out, with a control signal flat, not every such curve was filed as active; inconclusive = small, poorly fitted or top-dose-only effect, or a change in a side signal; also: % of control where 0% means no effect
Target sequence (P55210 24-198 limits assumed): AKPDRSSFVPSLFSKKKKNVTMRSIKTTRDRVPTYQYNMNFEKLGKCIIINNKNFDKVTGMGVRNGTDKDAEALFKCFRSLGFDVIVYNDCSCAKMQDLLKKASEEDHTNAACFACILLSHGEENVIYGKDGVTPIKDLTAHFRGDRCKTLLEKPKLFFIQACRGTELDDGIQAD
Target sequence (P55210 207-303 limits assumed): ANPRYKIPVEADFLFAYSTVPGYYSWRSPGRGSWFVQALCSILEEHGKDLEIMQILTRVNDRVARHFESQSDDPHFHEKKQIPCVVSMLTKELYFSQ
ERK AVP inh: vasopressin-driven ERK pathway inhibition | HEK293-V1b, vasopressin-stimulated pERK AlphaScreen | Potency, µM (titrated, usually from 57.5 µM), inactives show at the top dose activity, negative = inhibition, usual class: inhibitors | hit rate 0.99% among 72,000; also: % is scaled to controls: 0 for no effect and ±100 for the full control effect; nearly all actives have a fitted effect of over 55% in size
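HEK293 cells stably expressing V1b receptor, seeded overnight in 1% FBS, were treated with compounds for 30 min at 37C, then stimulated 5 min with 25 nM vasopressin; phospho-ERK read by AlphaScreen SureFire after lysis.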
15-hLO-2 inh: 15-hLO-2 (ALOX15B) enzyme inhibition. O15296. purified 15hLO-2, xylenol orange hydroperoxide absorbance. Potency, µM (doses to about 57.1 µM), inactives show at the highest dose activity change, negative = inhibition, actives largely listed as inhibitors. hit rate 0.56% among 110,000. AID 881; also: % is scaled to controls: 0 for no effect and ±100 for the full control effect; nearly all actives have a fitted effect of over 60% in size
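Screening format was qHTS against 50 nM purified 15hLO-2 in Hepes pH 7.5 with detergent. Activity follows hydroperoxide formation from 45 uM arachidonic acid, measured as 573:405 nm absorbance ratio of the ferric-xylenol orange complex.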
Casp1 inh: caspase-1 (human) inhibition, allosteric or competitive. Caspase-1 enzyme, Ac-WEHD-AFC fluorogenic rate. Potency, µM (series often up to 57.5 µM), for the others: at the highest dose activity change, negative = inhibition, hits mostly inhibitors. hit rate 0.03% among 75,000;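 also: plate controls were vehicle for no effect and no substrate for full effect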
Target sequence (P29466 120-297 limits assumed): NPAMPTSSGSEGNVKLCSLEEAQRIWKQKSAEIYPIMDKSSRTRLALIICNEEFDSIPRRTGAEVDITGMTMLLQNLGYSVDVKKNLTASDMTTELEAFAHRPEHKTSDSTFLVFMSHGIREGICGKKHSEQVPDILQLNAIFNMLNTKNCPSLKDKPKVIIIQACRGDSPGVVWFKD
Target sequence (P29466 317-404 limits assumed): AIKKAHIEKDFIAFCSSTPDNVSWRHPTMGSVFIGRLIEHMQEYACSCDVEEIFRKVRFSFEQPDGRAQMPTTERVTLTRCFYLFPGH
ALOX15 inhib: blocks human 15-lipoxygenase activity | purified 15hLO-1, xylenol orange hydroperoxide absorbance | P16050 | Potency, µM (top dose mostly 57.1 µM), for inactives: top-dose activity change, negative = inhibition, most hits filed as inhibitors | hit rate 1.4% among 74,000; also: % is scaled to controls: 0 for no effect and ±100 for the full control effect; nearly all actives have a fitted effect of over 55% in size
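Quantitative HTS in 25 mM Hepes pH 7.5 containing 0.01% Triton X-100: human 15hLO-1 at 40 nM, arachidonic acid at 50 uM, 6 min turnover. Product quantified via ferrous oxidation/xylenol orange, 573:405 nm absorbance ratio.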
The depositor's hits bear a star; ? = inconclusive; . = not tested or not shown; ! = not confirmed by another sample; [ ] = dose if it differs, or a comment. The list is not random: actives were taken first. Their share in the collection is about 1.7%. Unless noted, calls follow the shape of the dose curve; as a rule, active = well fitted curve in the direction sought with a large enough effect; inconclusive = small, poorly fitted or top-dose-only effect, or another doubt; inactive = no such curve, though single readings can be large; an effect the other way counts as inactive or inconclusive. Potency is read from the fitted curve at half-maximal effect.

SMILES	Caspase-7 inhib	ERK AVP inh	15-hLO-2 inh	Casp1 inh	ALOX15 inhib
CCCC(=O)N1CCN(c2ccc(NC(=O)c3cc4ccccc4o3)cc2Cl)CC1	-2.8%	7.94µM*	5.9%[2.29 µM]	-5.2%	-24.2%
CCCCCn1c(=N)n(CC(O)COc2ccccc2OC)c2ccccc21 (stereo unspecified)	0.0%	12.6µM*	.	-1.4%	?
O=C(OCC(=O)N1CCN(C(=O)c2ccco2)CC1)c1cc(-c2ccccc2)nc2ccccc12	-3.4%	20µM*	-0.5%	-3.0%	-14.8%
CCCc1ncc(C(=O)c2ccc(OC)cc2)n1C	1.1%	-19.5%	4.0%	0.6%	10µM*
CCC(=O)/C=C/C1C(C)=CCCC1(C)C (stereo unspecified)	0.3%	11.8%	-0.3%	0.5%	25.1µM*
CCOC(=O)c1sc2nc(-c3ccco3)c3c(c2c1N)CC(C)(C)OC3	?	9.7%	?	.	15.8µM*
CCOC(=O)c1ccccc1NC(=O)c1ccc(NS(C)(=O)=O)cc1	0.0%	25.1µM*	-0.1%	-1.5%	-10.5%
COc1ccccc1-c1cc(C(=O)N2CCN(c3ccccc3OC)CC2)no1	-4.2%	-0.1%	16.1%	-0.8%	-7.5%
CCCn1c(C)nc2c(NCc3ccccc3)nc(C)nc21	1.1%	?	37.5%	-0.7%	-21.8%
O=C1C(Cl)=C(NCCN2CCOCC2)C(=O)c2ncccc21	-15.3%	-77.3%	0.5%	6.31µM*	?
O=C1CCCC/C1=C\Nc1ccc(O)cc1	-1.8%	-7.7%	-20.9%	-7.1%	20µM*
CC(=O)c1cc(-c2nc3ccccc3n2C)n(C)c1	0.7%	-28.1%	-2.5%	0.6%	-0.6%
CCOC(=O)Cc1csc(NC(=O)NC2(C(F)(F)F)Oc3ccccc3O2)n1	.	.	-23.1%	.	.
CCCCC(=O)O[C@]1(C(=O)CO)[C@H](C)C[C@H]2[C@@H]3CCC4=CC(=O)C=C[C@]4(C)[C@@]3(F)[C@@H](O)C[C@@]21C	.	.	-15.2%[0.0915 µM]	.	.
O=C(NCCCN1CCOCC1)c1ccc(Cc2nc3ccccc3[nH]2)cc1	0.2%	.	.	-3.7%	-1.1%
COc1ccc(C2=Nn3c(nnc3-c3ccc(OC)cc3)SC2)cc1	-2.1%	10µM*	-7.3%	-2.1%	-20.4%
CCCCc1c(C)nn(-c2nnc3c4ccccc4n(CC)c3n2)c1C	-2.3%	20µM*	5.8%	0.0%	38.8%
CC(C)N(CCC(=O)c1ccc2ccccc2c1)Cc1ccccc1	-1.0%	31.6µM*	12.6µM*	0.3%	?
CC(=O)OC/C=C(\C)CCC=C(C)C	-2.6%	-5.9%	4.5%	-2.1%	?
C[C@H]1CCCC=CC2C[C@H](OC(=O)CN(C)C)C[C@@H]2[C@@H](O)/C=C\C(=O)O1 (stereo partly specified)	-1.2%[11.5 µM]	-4.8%[11.5 µM]	-2.5%[11.4 µM]	-0.5%[11.5 µM]	4.1%[11.4 µM]
CC(C)(C(=O)O)c1ccc(C(O)CCCN2CCC(C(O)(c3ccccc3)c3ccccc3)CC2)cc1 (stereo unspecified)	0.7%	-13.3%	14.6%	0.9%	20µM*!
Cc1ccc(S(=O)(=O)c2c(N)n(/N=C/c3ccco3)c3nc4ccccc4nc23)cc1C	-7.3%	-0.9%	12.6µM*	-5.1%	?
C[C@H](c1ccccc1)N1C(=O)[C@H]2[C@@H]3[C@H](O)[C@H](O)CC(=O)[C@H]3CC[C@H]2C1=O	1.1%[11.5 µM]	-8.0%[11.5 µM]	.	-1.9%[11.5 µM]	6.6%[11.4 µM]
N#C/C(=C(/N)Sc1ccc(N)cc1)c1ccccc1C(F)(F)F	-5.9%	0.316µM*	32.4%	0.8%	?
CCOc1ccc(-c2nc(C#N)c(N3CCOCC3)o2)cc1	-1.9%	?	-1.0%	-2.9%	-6.4%
SMILES	Caspase-7 inhib	ERK AVP inh	15-hLO-2 inh	Casp1 inh	ALOX15 inhib
O=[N+]([O-])c1ccc(-c2nc(-c3ccc(F)cc3)c(-c3ccncc3)[nH]2)cc1	3.3%	20µM*	42.3%	-8.0%	-17.0%
N#C/C(=C/c1ccc(Sc2nc3ccccc3[nH]2)o1)c1cccc(F)c1	.	.	19.5%	.	.
Cc1ccc(/C(C#N)=C\c2ccc(N3CCOCC3)o2)cc1	.	.	12.6µM*	.	.
O=C1c2ccccc2C(=O)C1(O)O	-0.5%	?	25.1µM*	?	-24.4%
COc1ccc(CNC(=O)Nc2cccs2)cc1OC	-3.8%	20.8%	.	-5.0%	-27.5%
CC1(C)C(O)C=C[C@@]2(C)C1CC(=O)O[C@@]1(C)C3=CC(=O)OC(c4ccoc4)[C@]3(C)CCC21 (stereo partly specified)	-4.7%	-6.6%	-8.3%	1.5%	2.1%
C[C@@H]1CC2(OC3C[C@@]4(C)C5=CC[C@H]6C(C)(C)C(O[C@@H]7OC[C@@H](O)[C@H](O)[C@H]7O)CC[C@@]67C[C@@]57CC[C@]4(C)C31)OC(O)C1(C)OC21 (stereo partly specified)	0.0%	26.6%	-15.3%	-1.2%	-2.6%
CO[C@H]1COC(=O)[C@@H](C)COC(=O)[C@@H](OCc2ccccc2)/C=C\[C@@H]1C	-6.1%[11.5 µM]	1.8%[11.5 µM]	.	-2.1%[11.5 µM]	3.2%[11.4 µM]
O=C(NC1CCCCC1)c1cnn2c(C(F)(F)F)cc(-c3ccco3)nc12	?	-2.5%	-7.1%	.	25.1µM*
CCOC(=O)c1sc(=S)n(-c2cc(F)ccc2F)c1N	-1.8%	-6.3%	-7.5%	-1.4%	?
COc1ccc(CNc2ncncc2-c2ccc(N(C)C)cc2)c(OC)c1	?	?	-10.1%	.	20µM*
O=C(COc1ccc(Br)cc1CO)Nc1ccc(F)cc1	-0.4%	39.8µM*	-3.4%	-2.0%	-18.5%
CC(=O)C1=C(C)Nc2cc(C(F)(F)F)ccc2S1	0.5%	-17.5%	?	-0.3%	12.6µM*
O=C1NC(=O)c2cc(Nc3ccccc3)c(Nc3ccccc3)cc21	-5.0%	31.6µM*	-20.3%	-0.2%	-13.2%
Cc1nnc(S(=O)(=O)c2ccc(N=Nc3c(N)nc(N)nc3N)cc2)s1	-1.8%[11.5 µM]	-12.4%[11.5 µM]	-10.9%[11.4 µM]	0.5%[11.5 µM]	-1.0%[11.4 µM]
CN(C)c1ccc(/C=C2/C(=O)Nc3ccccc32)cc1	-1.4%	15.8µM*	0.1%	3.3%	-9.2%
O=C(NCCc1ccccc1)c1cc2sccc2n1Cc1ccccc1	.	.	3.5%	.	.
Cc1nc2c(c(=O)n1CCC1=CCCCC1)c1nc3ccccc3nc1n2/N=C/c1ccccc1	.	.	-3.6%	.	.
Fc1cccc(CSc2ncnc3c2ncn3[C@H]2CCCS2)c1	-1.0%[11.5 µM]	-4.1%[11.5 µM]	-7.9%[11.4 µM]	-0.5%[11.5 µM]	-7.4%[11.4 µM]
COCCNc1nc(C)nc2c1nc(-c1ccccc1)n2CCN1CCCCC1	-0.2%	-9.2%	33.7%	1.6%	?
CCCCCCCC[N+](CCCCCCCC)(CCCCCCCC)CCCCCCCC	-11.2%	-21.4%	31.6µM*	-14.9%	20µM*
COc1cccc(OC)c1/C(O)=C(\C#N)c1nc2ccccc2[nH]1	-5.0%	15.2%	-5.4%	-8.5%	-0.7%
Clc1ccccc1-c1nccc(NCCN2CCOCC2)n1	-1.9%	-24.6%	-1.1%	0.6%	17.3%
CC(=O)OC[C@@H]1O[C@@H](O/N=C2/C[C@@H](O)[C@@H](O)[C@@H]3[C@@H]4C(=O)N(C(C)(C)C)C(=O)[C@H]4CC[C@@H]23)[C@H](OC(C)=O)[C@H](OC(C)=O)[C@@H]1OC(C)=O	-0.3%[11.5 µM]	27.6%[11.5 µM]	.	-1.5%[11.5 µM]	6.5%[11.4 µM]
O=C(O)[C@H](Cc1ccccc1)N1Cc2ccccc2C1=O	2.4%	.	0.3%	-1.6%	?
Cc1cc(-n2c(C)cc(C(=O)CSc3ncnc4ccccc34)c2C)no1	-20.2%	20µM*	-5.3%	?	-7.5%
O=C(NCCc1ccccc1)c1cnn2c(C(F)F)cc(C3CC3)nc12	-2.5%	-6.7%	-8.7%	-1.9%	-19.4%
O=c1cc(C(F)F)oc2c1ccc1ccccc12	0.2%	-11.1%	-0.8%	-1.5%	12.6µM*
CC1CCC(C(=O)O)NC1c1ccc(-c2ccco2)cc1 (stereo unspecified)	-6.1%[11.5 µM]	2.7%[11.5 µM]	.	-6.9%[11.5 µM]	7.5%[11.4 µM]
C=C[C@@]1(C)CC(=O)[C@@]2(O)[C@@]3(C)[C@H](O)CCC(C)(C)[C@@H]3[C@H](O)[C@H](OC(C)=O)[C@]2(C)O1	1.8%	?	-4.5%	2.4%	-7.2%
